Peg3 prom inh = reduces Peg3 promoter-driven luciferase expression in HeLa. HeLa PEG-Prom luciferase reporter, luminescence, overnight. inhibition, % at 20 µM. 360,000 tested, 1.7% active;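 active = inhibition of at least 50% at 20 µM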
ABHD5-PLIN5 inh = blocks binding of human ABHD5 to perilipin-5; Split G. princeps luciferase complementation, luminescence, 4 h; inhibition, % at 4 µM; 360,000 tested, 0.78% active;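 active = inhibition above the mean inhibition across every tested compound plus 3 SD, cut at about 22% in these data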;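 note: 0% = DMSO only wells and the 100% control is not disclosed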
CF NFkB inh = inhibitors of cystic fibrosis induced NF-kB; inhibition, % at 5 µM; KKLEB NF-kB-GFP reporter, PAF-induced, GFP fluorescence overnight; 360,000 tested, 0.86% active;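 active = at least 50% inhibition at 5 µM, scaled per plate between neutral and stimulator controls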;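 note: PAF is a Pseudomonas aeruginosa culture filtrate used as stimulus; plate controls were PAF-stimulated DMSO wells for no effect and unstimulated DMSO wells for full effect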
Mdm2-MdmX inh = human Mdm2/MdmX binding inhibition. O15151+Q00987. inhibition, % at 8 µM. SaOS-2 split-luciferase Mdm2/MdmX complementation, luminescence. 330,000 tested, 3% active. AID 485346;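 active = inhibition of at least 50% at 8 µM in the primary screen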
KKLEB tox = CF airway cell cytotoxicity counter-screen. KKLEB CF airway cells viability, ATPlite luminescence, overnight; active compounds read low; cells stimulated with P. aeruginosa culture filtrate. activity change (cytotoxicity), % at 5 µM. 360,000 tested, 0.36% active. AID 602141;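 active = corrected activity change at or below -50% at 5 µM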
HIF-2a block = HIF-2a inhibition; 786-0 RCC cells HIF-2a reporter, luciferase luminescence, overnight; inhibition, % at 18.8 µM; 360,000 tested, 0.72% active;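 active = inhibition of the luminescence signal of 40% or more relative to plate controls, in a single-dose primary screen at 18.75 µM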
ABHD5-PLIN5 conf = confirmation of human ABHD5-PLIN5 interaction inhibitors | shares compounds with ABHD5-PLIN5 inh | biochemical ABHD5-PLIN5 interaction, luminescence | inhibition, % at 4 µM | 2,200 tested, 67% active; in the data active = inhibition above about 23%;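 note: 0% = DMSO vehicle wells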
HNF4 split-luc = HNF4 split-luciferase signal hit, counter-screen | AID 651674 | shares compounds with ABHD5-PLIN5 inh | 2,200 tested, 77% active | HNF4 dimerization, luminescence, biochemical | inhibition, % at 4 µM;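 active = mean inhibition across replicate wells exceeding the computed hit threshold, cut at about 13% in these data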;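 note: light from luciferase halves that rejoin when HNF4 fusion proteins dimerize; 0% = DMSO only wells and the 100% control is not given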
Active calls of the source: *; / = not tested or not shown. This is a sample that favours compounds with a hit; in the whole collection about 4.6% have one here.

SMILES | Peg3 prom inh | ABHD5-PLIN5 inh | CF NFkB inh | Mdm2-MdmX inh | KKLEB tox | HIF-2a block | ABHD5-PLIN5 conf | HNF4 split-luc
Cc1ccc(/C=C2/CNC/C(=C/c3ccc(C)cc3)C2=O)cc1 | 105* | 96* | 80* | / | -63* | 85* | 100* | 94*
Cc1ccc(-c2ccc(CCC(=O)O)o2)cc1 | -72 | 28* | 6 | -4 | -4 | -121 | 13 | 44*
O=C(NCCc1ccc(F)cc1)Nc1ccc([N+](=O)[O-])cc1 | -56 | -2 | -28 | -1 | 14 | -111 | / | /
CC(C)(C)S(=O)N1Cc2cc(C(=O)NCc3ccc(Oc4ccccc4)cc3)nc(-c3cccc(-c4cc5ccccc5o4)c3)c2[C@H]1CCO (stereo partly drawn) | 39 | 8 | -1 | / | -6 | -11 | / | /
Cc1ccc(-n2c(=O)cc(N3CCN(C(=O)c4ccco4)CC3)[nH]c2=O)cc1 | 12 | 37* | 7 | -5 | -14 | 13 | 2 | 3
Cc1cc2nc(-c3ccccc3Br)n(/C=C(\c3ccccc3)n3c(=O)[nH]c4ccccc43)c2cc1C | -22 | -3 | -48 | / | 9 | -99 | / | /
O=C(O)C(Cc1ccccc1)N1C(=O)C=CC1=O (stereo not drawn) | 12 | 75* | -11 | / | 22 | 0 | 67* | 107*
CN1OC[C@@H]2CN[C@H](c3cccc(-c4ccccc4)c3)C[C@@H]21 | -3 | -1 | 0 | / | -7 | -6 | / | /
Cn1cc(C(=O)N/N=C/C(Br)=C\c2ccccc2)ccc1=O | -6 | 26* | -14 | 18 | -2 | -24 | 7 | 26*
Cn1c(Nc2ccc(Cl)cc2F)nc2cc(-c3ccccc3)sc2c1=O | -13 | 3 | -3 | / | -12 | -28 | / | /
O=C(O)CN1C(=O)C=CC1=O | 0 | 66* | -1 | / | 6 | 9 | 47* | 104*
O=C(/C=C/c1ccccc1)c1ccc(NC2=NCCCS2)cc1 | -131 | 62* | 19 | / | -22 | -177 | 72* | 62*
O=C(NCc1ccccc1CN1CCCC1)c1cc2ccccc2o1 | -14 | 17 | 4 | / | -8 | 11 | / | /
O=C/C(=C\Nc1ccccn1)c1nc2ccccc2o1 | -41 | 24* | -5 | 31 | 0 | -94 | 21 | 27*
COc1ccc2nc(/N=C(\N)NC(=O)C(C)(C)C)nc(C)c2c1 | -144 | -2 | -31 | -2 | 5 | -197 | / | /
COc1ccc(/C(O)=C2\C(=O)C(=O)N(Cc3ccco3)C2c2cc(OC)ccc2OC)cc1 (stereo not drawn) | 11 | 29* | 13 | 2 | 8 | -17 | 4 | 2
CCOc1ccc(NC(=O)Cn2sc3nc(C)cc(C)c3c2=O)cc1 | 43 | 64* | 16 | -12 | 11 | 26 | 45* | 105*
N#Cc1ccc(-c2ccc(OCC(=O)NN=Cc3ccncc3)cc2)cc1 | 4 | 3 | -19 | 11 | -2 | -2 | / | /
CCCCCC[N+](C)(C)CCSSCC[N+](C)(C)CCCCCC | -8 | -24 | -16 | -23 | -10 | 14 | / | /
Cc1ccc(C(C[N+](=O)[O-])n2nc(C)cc2C)cc1 (stereo not drawn) | 28 | 4 | 0 | 30 | -8 | 3 | / | /
O=C(OCC(=O)N1CCCC1)c1cc(Cl)ccc1Cl | -32 | 14 | 8 | 10 | -4 | -24 | / | /
CC1CC(=O)c2cc(-c3ccccc3)oc2C1 (stereo not drawn) | -240 | 1 | 0 | / | -3 | -195 | / | /
CCOc1cccc2cc(-c3nnc(NCc4ccco4)s3)c(=O)oc12 | 34 | 48* | -5 | -20 | 6 | -197 | 29* | 35*
Cc1nn(-c2ccccc2)c(C)c1/C=N/NC(=O)c1cc(-c2cccc3ccccc23)n[nH]1 | -13 | -8 | 9 | 46 | -5 | -20 | / | /
O=C(Nc1ccc(NS(=O)(=O)c2ccc([N+](=O)[O-])cc2)cc1)c1ccco1 | 13 | -5 | -12 | 15 | 6 | -1 | / | /
SMILES | Peg3 prom inh | ABHD5-PLIN5 inh | CF NFkB inh | Mdm2-MdmX inh | KKLEB tox | HIF-2a block | ABHD5-PLIN5 conf | HNF4 split-luc
CC1(C)C2CCC(CN=C(N)CSS(=O)(=O)O)C1C2 (stereo not drawn) | -9 | 61* | -9 | / | 24 | 17 | 78* | 52*
O=C(Nc1cccc2c1CCCC2)c1cc(C2CCCCN2C(=O)c2cccs2)on1 (stereo not drawn) | 23 | 1 | -19 | / | -4 | 10 | / | /
CC1=C(C)CS(=O)N(S(=O)(=O)c2ccccc2)C1 (stereo not drawn) | 5 | 58* | 4 | 18 | 3 | 17 | 72* | 101*
O=C(Nc1cccc(Cl)c1)c1nc[nH]c1C(=O)NCc1ccccc1 | 11 | 0 | -28 | 21 | 25 | 5 | / | /
CCOc1ccc(S(=O)(=O)N2CN(c3cccc(C(C)=O)c3)c3nc4ccccc4nc32)cc1 | -31 | 4 | -21 | -1 | 6 | -67 | / | /
Cc1nc(SCC(=O)N(C)Cc2ccco2)c2c(C)c(C)sc2n1 | -7 | 32* | 10 | 11 | 1 | 4 | 18 | 22*
Cc1cc(C)c2c(=O)n(CC(=O)Nc3ccc(Cl)cc3)sc2n1 | 16 | 76* | -3 | 8 | -8 | 27 | 41* | 108*
CCN(CC)CCN(CC(=O)Nc1c(C)cc(C)cc1C)C(=O)c1ccccc1 | 10 | 24* | 24 | 32 | -7 | 18 | 33* | -6
CC(=O)c1ccc2noc(-c3ccc(C)cc3)c2c1 | -86 | 29* | 1 | -4 | 5 | -134 | 14 | 22*
CCc1ccc2[nH]c(=O)c(CN(Cc3ccccc3OC)Cc3nnnn3Cc3ccco3)cc2c1 | 0 | 32* | 3 | 37 | -1 | -26 | 6 | 10
Cc1cccc(NC(=O)CNC(=O)[C@H]2O[C@@H](n3ccc(N)nc3=O)[C@H](O)[C@@H]2O)c1C | 8 | -4 | -20 | / | 1 | 12 | / | /
COc1ccc(C(=O)N2CCCCC2c2cc(C(=O)NCc3cccnc3)no2)cc1 (stereo not drawn) | 2 | 0 | -49 | / | 16 | 18 | / | /
O=c1[nH]sc2ccccc12 | 25 | 65* | -55 | / | 17 | 16 | 66* | 109*
O=C1c2ccccc2C(=O)N1C1CCCCC1 | -5 | 6 | 6 | 16 | -4 | 5 | / | /
CC(C)(C)c1ccc(NC(=O)C2CCCN(c3cnccn3)C2)cc1 (stereo not drawn) | -6 | 1 | -11 | 9 | 5 | -35 | / | /
C=CCNc1nc(NCc2cccc(OC)c2)c2sc(-c3ccccc3)cc2n1 | -27 | 5 | -2 | / | -5 | -187 | / | /
O=C1C=CC(n2cc(F)c(=O)[nH]c2=O)O1 (stereo not drawn) | -10 | 31* | 34 | / | -16 | -14 | 42* | 33*
